Source: PubChem BioAssay
In the library only some 3.7% were active in any assay of this set; here they are far more common.
Nrf2 inh = blocks Nrf2 signaling; A549 ARE-Fluc reporter, luciferase luminescence, 18-24 h; Potency, µM (doses to about 46 µM), for the others: top-dose activity change, negative = inhibition, most hits filed as inhibitors; actives 2.1% (n = 360,000); also: % is scaled to controls: 0 for no effect and ±100 for the full control effect; nearly all actives have a fitted effect of over 60% in size
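A549 ARE_Fluc cells, 5000/well, 5% FBS OPTI-MEM; compounds in dose-response, 18-24 h at 37 °C/5% CO2; CellTiter-Fluor viability read (Ex 405/Em 525), then BugLite luciferase luminescence = Nrf2 activity.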
A549 viability = counter-screen for Nrf2 inhibitors: cytotoxicity in A549 cells. A549 ARE-Fluc cells, CellTiter-Fluor viability, 18-24 h. Potency, µM (series often up to 46 µM), for inactives: at the top dose activity change, negative = cytotoxicity, hits mostly inhibitors. actives 0.16% (n = 390,000); also: % is scaled to controls: 0 for no effect and ±100 for the full control effect
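Cytotoxicity counterscreen: CellTiter-Fluor fluorescence was measured in A549 ARE_Fluc cells after 18-24 h of compound exposure in a concentration series. The subsequent BugLite luminescent read reports ARE-luciferase activity.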
ELG1 DNA repair = ELG1-dependent DNA repair inhibition. actives 2.3% (n = 330,000). AID 504467. HEK293T ELG1-luciferase reporter, luminescence, 16 h; DNA damage induced by 5-fluorouridine. Potency, µM (series often up to 46.1 µM), without a hit: top-dose activity change, negative = inhibition, most hits filed as inhibitors; also: % is scaled to controls: 0 for no effect and ±100 for the full control effect; nearly all actives have a fitted effect of over 55% in size
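5-Fluorouridine DNA damage + compound/DMSO, 2,000 cells/well, 16 h, 37 °C/5% CO2. ONE-Glo, 30 min RT, luminescence. Readout = decrease in reporter signal.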
Nrf2 activator = activates Nrf2 signaling; AID 624171; AREc32 ARE-luciferase reporter (MCF7-derived line), luminescence, 24 h; Potency, µM (titrated, usually from 46.1 µM), inactives show top-dose activation, usual class: activators; actives 0.31% (n = 410,000); also: % of control where 0% means no effect; nearly all actives have a fitted effect of over 65% in size
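AREc32 cells carrying an ARE-driven firefly luciferase, 1000 cells/well in OPTI-MEM with 5% FBS, dosed after overnight attachment and incubated 24 hr at 37 deg C. Steady-Glo luminescence read after 30 min at RT.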
An asterisk follows results filed as active; ? = inconclusive; / = no result shown; [ ] = remark or other dose. Calls follow the shape of the dose curve; as a rule, active = well fitted curve in the direction sought with a large enough effect; inconclusive = small, poorly fitted or top-dose-only effect, or another doubt; inactive = no such curve, though single readings can be large; an effect the other way counts as inactive or inconclusive. Potency is read from the fitted curve at half-maximal effect.

SMILES	Nrf2 inh	A549 viability	ELG1 DNA repair	Nrf2 activator
Cc1ccc(N=c2oc3cc(O)ccc3cc2C(N)=O)cc1	21µM*	2%	?	0%
Cc1ccc(C(=O)N2CCN(c3ncccn3)CC2)cc1	7%	2%	3%	0%
Cc1[nH]n2c(=O)cc(-c3ccc(Cl)cc3)nc2c1-c1ccccc1	7.3µM*	-17%	/	0%
Cc1cc(N2C3CCC2CC(O)(c2ccc(F)cc2)C3)nc(-c2ccccc2)n1 (configuration not stated)	23µM*	?	?	4%
CC1c2cc3c(cc2CCN1C(=O)c1ccc(Cl)cc1)OCCCO3 (configuration not stated)	?	-6%	23µM*	0%
CC(C)c1ccc(S(=O)(=O)c2cnc(SCC(=O)Nc3cccc(C(F)(F)F)c3)nc2N)cc1	?	-18%	/	0%
COc1ccc(-c2noc(CCC(=O)Nc3cccc(C)c3)n2)cc1	?	-21%	?	0%
O=C(NCCN1CCC(n2c(=O)[nH]c3ccccc32)CC1)c1ccc(C(F)(F)F)cc1C(F)(F)F	/	/	/	0%
Cc1nc2nc(CNC(=O)c3cccc(F)c3)nn2c(C)c1CCC(=O)Nc1ccc(F)cc1	2%	0%	/	1%
CCOC(=O)N1CCC(NS(=O)(=O)c2ccc(C)c(Cl)c2)CC1	-20%	2%	16µM*	3%
CN1C[C@@H]2[C@@H]3C(=O)N(C)C(=O)[C@@H]3[C@](C)(C1=O)N2C(=O)c1ccccc1	4%	-8%	/	-2%
O=C(Nc1ccc(N2CCN(c3ncccc3C(F)(F)F)CC2)nc1)c1cccs1	21µM*	?	21µM*	-3%
O=C(NNC(=O)c1ccccc1[N+](=O)[O-])c1ccc(NS(=O)(=O)c2cccs2)cc1	5%	0%	12%	0%
Cc1ccccc1NC(=O)CCNS(=O)(=O)c1ccc2c(c1)CCC(=O)N2	15%	0%	0%	0%
COC(=O)c1[nH]c2cccc(OC)c2c1NC(=O)CN1CCN(c2cccc(OC)c2)C(C)C1 (configuration not stated)	-13%	-10%	13µM*	2%
COc1ccc(OC)c(-c2cc(C(=O)NCc3ccco3)no2)c1	4%	2%	8%	11µM*
Cc1ccc2occ(C(=O)c3ccco3)c(=O)c2c1	20%	-3%	?	13µM*
COc1ccc(C(=O)OCC(=O)Nc2ccc(OC)c(S(=O)(=O)N3CCCCC3)c2)cc1[N+](=O)[O-]	-3%	6%	-2%	0%
CCOC(=O)c1[nH]c2c(c1-c1ccccc1)C(=O)CC(c1ccc(OC)c(OC)c1)C2 (configuration not stated)	21µM*	0%	?	1%
COCOc1ccc(-c2ncc(OC)nc2NC(=O)c2ccsc2)cc1	/	/	/	0%
COc1ccccc1NS(=O)(=O)c1ccc(C(=O)N2CCN(c3ccccc3)CC2)cc1	-23%	1%	?	0%
O=C(Cn1c(=O)n(Cc2ccc3c(c2)OCO3)c(=O)c2ccccc21)Nc1cccc(Cl)c1	9%	-6%	/	0%
Nc1nccc(-c2ccc(-n3cnc4ccccc43)cc2)n1	-8%	0%	7.3µM*	0%
CCC(=O)N1CCc2cc(Br)cc(S(=O)(=O)N3CCC(C(=O)Nc4cccc(C)c4)CC3)c21	8.2µM*	-8%	/	-1%
CC(C)CC1NC(=O)N(CC(=O)N2c3ccccc3NC(=O)C2(C)C)C1=O (configuration not stated)	-10%	7%	-12%	-1%
SMILES	Nrf2 inh	A549 viability	ELG1 DNA repair	Nrf2 activator
Cc1ccc(-c2nnc(Nc3ccc4c(c3)OCO4)c3ccccc23)cc1S(=O)(=O)NCCO	?	2%	?	3%
CC(=O)Nc1ccc2c(c1)N(C(C)=O)c1ccccc1CC2	-9%	-3%	21µM*	-1%
CCOC(=O)c1sc(NC(=O)CSc2n[nH]c(-c3ccncc3)n2)c(C#N)c1C	?	-8%	18µM*	2%
CCc1noc(C)c1C(=O)N1CCN(c2cccc(Cl)c2)CC1	/	/	/	-1%
CCCCNC(=O)CSc1nc2ccccc2n1S(=O)(=O)c1ccc(Br)cc1	-8%	-2%	21%	0%
Cc1ccc(S(=O)(=O)N2C[C@@H]3[C@H]4CC[C@H](C4)[C@@H]3[C@@H](C)[C@@H]2c2cn(Cc3ccccc3)c3ncccc23)cc1	21µM*	0%	?	3%
COc1cc(C(=O)Nc2nc(-c3cccs3)cs2)cc(OC)c1OC	?	-17%	13µM*	3%
C/C(=C\c1ccccc1)C(=O)N1CCN(Cc2ccc3c(c2)OCO3)CC1	-39%	-9%	7.3µM*	3%
